Compound activity deposited in PubChem by National Center for Advancing Translational Sciences (NCATS).
SMN2 splice enh: enhancers of SMN2 splice variant expression; HEK293 SMN2-luciferase splicing reporter, luminescence, 30-36 h; AID 1458; Potency, µM (titrated, usually from 46.1 µM), usual class: activators; 2.8% of 210,000 active; note: nearly all actives have a fitted effect of over 55% in size
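HEK293 cells carry an SMN2 […]–luciferase reporter in which exon 7 inclusion puts luciferase in frame. Cells were plated 10-12 h before compound addition, then incubated 30-36 h at 37C. ONE-Glo luminescence was read; sodium butyrate at 4.5 mM final served as control.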
Rab9 promoter act: Rab9 promoter activation; 2.8% of 320,000 active; Potency, µM (series often up to 9.22 µM), hits mostly activators; Huh7 Rab9 promoter-luciferase reporter, luminescence, 24 h; AID 485297; note: nearly all actives have a fitted effect of over 60% in size
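Promoter activation is measured as luciferase luminescence in Huh7 cells stably transfected with a Rab9 promoter–luciferase construct, following 24 h compound exposure at 37 °C and 10 min reagent incubation at ambient temperature.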
NPC1 prom act: NPC1 promoter activation. AID 485313. Huh7 NPC1 promoter luciferase reporter, 24 h. 2.4% of 320,000 active. Potency, µM (doses to about 9.22 µM), hits mostly activators; note: nearly all actives have a fitted effect of over 60% in size
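NPC1 promoter–luciferase Huh7 cells; 24 h compound; luminescence.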
ELG1 repair inh: blocks ELG1-dependent DNA repair in HEK293T cells; HEK293T ELG1-luciferase reporter, luminescence, 16 h; DNA damage induced by 5-fluorouridine; Potency, µM (titrated, usually from 46.1 µM), actives largely listed as inhibitors; 2.3% of 330,000 active; AID 504467; note: nearly all actives have a fitted effect of over 55% in size
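In this reporter screen, reduction of luminescence relative to DMSO vehicle indicated activity. Compounds and 5-fluorouridine were added together to 2,000 cells per well, incubated for 16 hr at 37 °C, then developed with ONE-Glo.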
ELG1 genotox: inducers of genotoxicity in HEK293T ELG1-luciferase cells; HEK293T ELG1-luciferase reporter, luminescence, 16 h; Potency, µM (doses to about 46 µM), hits mostly activators; 1.3% of 330,000 active; AID 504466; note: nearly all actives have a fitted effect of over 60% in size
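ELG1-luciferase HEK293T cells, 2,000/well; compound pinned in; 16 hr, 37 °C, 5% CO2; ONE-Glo, 30 min RT; luminescence on CCD imager.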
FLuc modulator: firefly luciferase modulation, counter-screen for miR-21 project; 6.9% of 360,000 active; Potency, µM (series often up to 57.5 µM), most hits filed as inhibitors; purified FLuc, Km substrates, luminescence inhibition; P08659; note: nearly all actives have a fitted effect of over 55% in size
Target sequence (P08659 whole entry, looked up): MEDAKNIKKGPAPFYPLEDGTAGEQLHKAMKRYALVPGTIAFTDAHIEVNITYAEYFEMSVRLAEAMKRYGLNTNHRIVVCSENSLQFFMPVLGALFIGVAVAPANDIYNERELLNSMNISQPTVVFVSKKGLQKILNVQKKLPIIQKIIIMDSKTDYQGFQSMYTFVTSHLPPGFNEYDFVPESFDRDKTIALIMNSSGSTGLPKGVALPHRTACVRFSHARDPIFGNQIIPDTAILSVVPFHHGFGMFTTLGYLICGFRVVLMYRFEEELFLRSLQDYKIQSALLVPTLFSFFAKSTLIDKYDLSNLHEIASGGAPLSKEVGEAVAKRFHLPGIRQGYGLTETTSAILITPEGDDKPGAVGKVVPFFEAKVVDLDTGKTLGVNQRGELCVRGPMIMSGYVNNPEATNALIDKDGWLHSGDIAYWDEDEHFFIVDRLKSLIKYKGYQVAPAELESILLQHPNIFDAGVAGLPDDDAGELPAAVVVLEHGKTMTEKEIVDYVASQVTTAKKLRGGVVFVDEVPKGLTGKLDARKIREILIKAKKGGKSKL
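Purified P. pyralis luciferase, 10 nM final, with Km-level 10 uM D-luciferin and 10 uM ATP in 50 mM Tris acetate pH 7.5, 10 mM Mg acetate, 0.01% Tween-20, 0.05% BSA; 6-point qHTS titration about 60 µM downward; luminescence read.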
Hits are given with their value; [ ] = another dose, or the depositor's remark. Only some compounds are listed: those with a hit (about 9.2% of all), similar ones and a draw of the others. Calls come from the whole dose curve; as a rule, active = well fitted curve in the direction sought with a large enough effect; inconclusive = small, poorly fitted or top-dose-only effect, or another doubt; inactive = no such curve, though single readings can be large; an effect the other way counts as inactive or inconclusive.

What do the screens show for `Clc1nc(Nc2ccccc2)nc(Nc2ccccc2)n1`?
SMN2 splice enh: inactive; Rab9 promoter act: inactive; NPC1 prom act: inactive; ELG1 repair inh: inactive; ELG1 genotox: inactive; FLuc modulator: 24µM

What do the screens show for `Cc1c(C(=O)Nc2ccccc2F)cnn1-c1ccccc1`?
Rab9 promoter act: 1.41µM; NPC1 prom act: 2.51µM; ELG1 repair inh: inconclusive; ELG1 genotox: 8.2µM; FLuc modulator: 5.36µM

How did O=C(N/N=C/c1ccc2ncccc2c1)c1cc(-c2cccs2)nc2ccccc12 do in these assays?
Rab9 promoter act: inactive; NPC1 prom act: inactive; ELG1 repair inh: inconclusive; ELG1 genotox: inactive; FLuc modulator: inconclusive

Results for CC1(O)CC2C(CC1O)C2(C)C (stereo not given) ?
SMN2 splice enh: inactive

What do the screens show for `Cc1nn(-c2ccccc2)c(Cl)c1/C=N/Nc1ccc(Cl)c(C(=O)O)c1`?
SMN2 splice enh: 0.447µM; Rab9 promoter act: 0.0794µM; NPC1 prom act: 0.0891µM; ELG1 repair inh: inconclusive; ELG1 genotox: 0.184µM; FLuc modulator: 0.601µM

How did CCCCN1CCc2nc(Nc3ccc(OC)cc3OC)ncc2C1 do in these assays?
FLuc modulator: inactive

How did CN1CCN(C(=O)c2ccc(COc3ccc(Cl)cc3Cl)cc2)CC1 do in these assays?
SMN2 splice enh: inactive; Rab9 promoter act: inactive; NPC1 prom act: inactive; ELG1 repair inh: inactive; ELG1 genotox: inactive; FLuc modulator: 12µM

How did Cc1cccc(NC(=O)CSc2nnc(N)s2)c1 do in these assays?
SMN2 splice enh: inconclusive; FLuc modulator: inactive

How did Cc1ccc(NC(=O)/C=C/c2ccc([N+](=O)[O-])s2)c(C)c1 do in these assays?
SMN2 splice enh: inactive; Rab9 promoter act: inactive; NPC1 prom act: inactive; ELG1 repair inh: inconclusive; ELG1 genotox: inconclusive; FLuc modulator: inactive

Results for Cc1ccc(N2C(=O)CS(=O)(=O)CC2=O)cc1 ?
SMN2 splice enh: inactive; Rab9 promoter act: inactive; NPC1 prom act: inactive; ELG1 repair inh: inactive; ELG1 genotox: inactive; FLuc modulator: inactive

What do the screens show for `C/C(CC(=O)Nc1ccccn1)=N\NC(=O)C(=O)Nc1cccc(C)c1`?
SMN2 splice enh: inactive; Rab9 promoter act: inactive; NPC1 prom act: inactive; ELG1 repair inh: inactive; ELG1 genotox: inactive; FLuc modulator: inactive

What do the screens show for `CCOC(=O)N1CCC(NC(=O)c2cc(C(=O)Nc3cccc(C(F)(F)F)c3)ccc2CO)CC1`?
SMN2 splice enh: inactive; Rab9 promoter act: inactive; NPC1 prom act: inactive; ELG1 repair inh: 8.2µM; ELG1 genotox: inactive; FLuc modulator: inactive

How did O=C(Nc1nc(-c2ccc(F)cc2)cs1)C1CCN(C(=O)c2ccc(F)cc2)CC1 do in these assays?
Rab9 promoter act: inactive; NPC1 prom act: inactive; ELG1 repair inh: 18µM; ELG1 genotox: inactive; FLuc modulator: inactive

What do the screens show for `c1nc(NCc2ccc3c(c2)OCO3)c2cc(-c3ccoc3)ccc2n1`?
Rab9 promoter act: inactive; NPC1 prom act: inactive; ELG1 repair inh: 1.6µM; ELG1 genotox: inactive; FLuc modulator: inconclusive

Results for CC(=O)c1ccc2c3c(cccc13)C(=O)N(CCc1ccccc1)C2=O ?
Rab9 promoter act: 4µM; NPC1 prom act: 4µM; ELG1 repair inh: inconclusive; ELG1 genotox: inactive; FLuc modulator: 11µM

How did c1ccc(CSCc2cn3ccsc3n2)cc1 do in these assays?
SMN2 splice enh: 12.6µM; Rab9 promoter act: 2.82µM; NPC1 prom act: inconclusive; ELG1 repair inh: inconclusive; ELG1 genotox: 16.4µM; FLuc modulator: 26.9µM

Results for Cc1ccc(-c2cc(C(=O)Nc3nn[nH]n3)c3ccccc3n2)cc1 ?
SMN2 splice enh: inactive; Rab9 promoter act: inactive; NPC1 prom act: inactive; ELG1 repair inh: inactive; ELG1 genotox: inactive; FLuc modulator: 3.79µM

Results for CC1(O)N(CCC(=O)Nc2cccc(F)c2)C(=O)OC12CCCCC2 (stereo not given) ?
Rab9 promoter act: inactive; NPC1 prom act: inactive; ELG1 repair inh: inactive; ELG1 genotox: inactive; FLuc modulator: inactive
